Data reported in PubChem BioAssay AID623996 (NMMLSC, 2012).
Potency and affinity values are given separately. Active and inactive are the calls of the source.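 The calls were made as follows: active = fitted concentration giving half the maximal Nile Red retention below 100 µM; inactive = the rest.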

The compounds below were run against Multidrug resistance protein CDR1 (Candida albicans) (UniProt P43071) (assay: CaCdr1 efflux pump inhibitor potency, dose response, singleplex, Cherry Pick2 set (AID 623996)). Conditions: S. cerevisiae AD/CaCDR1, Nile Red efflux inhibition, flow cytometry; series mostly up to 100 µM; efflux inhibition response: at the top concentration.
Chain of Multidrug resistance protein CDR1 (Candida albicans) (P43071 whole entry, looked up): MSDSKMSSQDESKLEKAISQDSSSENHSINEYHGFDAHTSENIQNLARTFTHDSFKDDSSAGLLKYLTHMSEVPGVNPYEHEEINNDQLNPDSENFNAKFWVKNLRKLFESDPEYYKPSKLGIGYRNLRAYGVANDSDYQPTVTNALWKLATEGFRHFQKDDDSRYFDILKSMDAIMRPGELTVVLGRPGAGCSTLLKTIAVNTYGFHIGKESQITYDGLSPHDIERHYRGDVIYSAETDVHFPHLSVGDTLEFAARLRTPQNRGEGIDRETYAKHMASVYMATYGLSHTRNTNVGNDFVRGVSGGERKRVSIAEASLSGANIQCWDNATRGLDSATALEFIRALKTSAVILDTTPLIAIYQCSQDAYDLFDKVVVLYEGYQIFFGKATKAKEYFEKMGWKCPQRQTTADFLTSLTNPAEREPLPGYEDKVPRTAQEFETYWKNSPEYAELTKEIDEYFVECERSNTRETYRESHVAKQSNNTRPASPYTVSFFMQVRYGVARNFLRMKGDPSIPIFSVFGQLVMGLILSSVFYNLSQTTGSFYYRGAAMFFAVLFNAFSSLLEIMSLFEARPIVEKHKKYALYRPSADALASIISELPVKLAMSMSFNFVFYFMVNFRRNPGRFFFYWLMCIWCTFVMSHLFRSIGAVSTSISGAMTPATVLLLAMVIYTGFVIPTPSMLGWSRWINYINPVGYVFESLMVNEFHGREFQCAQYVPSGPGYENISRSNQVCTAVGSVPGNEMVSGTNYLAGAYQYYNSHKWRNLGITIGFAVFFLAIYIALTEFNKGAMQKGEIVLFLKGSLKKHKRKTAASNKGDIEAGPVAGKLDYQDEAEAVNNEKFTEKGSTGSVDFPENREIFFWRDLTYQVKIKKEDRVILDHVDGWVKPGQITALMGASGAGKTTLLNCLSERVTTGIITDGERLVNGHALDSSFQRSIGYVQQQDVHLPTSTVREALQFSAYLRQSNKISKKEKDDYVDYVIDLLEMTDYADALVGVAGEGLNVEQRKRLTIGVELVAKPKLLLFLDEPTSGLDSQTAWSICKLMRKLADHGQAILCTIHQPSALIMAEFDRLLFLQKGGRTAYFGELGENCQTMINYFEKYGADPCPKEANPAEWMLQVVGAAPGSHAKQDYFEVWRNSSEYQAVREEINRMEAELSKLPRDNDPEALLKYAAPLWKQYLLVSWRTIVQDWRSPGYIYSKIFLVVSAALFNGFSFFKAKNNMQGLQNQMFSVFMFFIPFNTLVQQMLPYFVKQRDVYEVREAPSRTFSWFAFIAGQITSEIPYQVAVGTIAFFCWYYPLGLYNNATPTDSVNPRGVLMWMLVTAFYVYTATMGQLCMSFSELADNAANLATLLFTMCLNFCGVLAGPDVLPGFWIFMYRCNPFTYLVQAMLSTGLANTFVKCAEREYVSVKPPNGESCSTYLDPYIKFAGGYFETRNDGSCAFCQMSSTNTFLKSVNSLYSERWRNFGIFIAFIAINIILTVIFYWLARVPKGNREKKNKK

Structure (SMILES)	efflux inhibition response	outcome
COc1ccc([C@H]2CC(=O)C=C(c3ccnc4ccc(Cl)cc34)C2)cc1	119% (inactive)	–
COc1cc(OC)c2c(-c3ccccc3)cc(=O)oc2c1C(CCN1CCCC(C)C1)c1ccc(N(C)C)cc1 (centres undefined)	-3.3% (inactive)	–
NS(=O)(=O)c1ccc(N2N=C(c3ccccc3)CC2c2cccc(Br)c2)cc1 (centres undefined)	-1.26% (inactive)	–
C[C@@]12C(=O)Nc3cc(F)c(F)cc3C(=O)N1[C@H]1c3cc(Cl)ccc3OC[C@@H]1[C@@H]2c1ccccc1	2.74% (inactive)	–
NC1=NC[C@H](Cc2ccccc2)N1CCCCC1CCCCC1	-3.02% (inactive)	–
COc1ccc(C(=O)OCCc2ccc(O)cc2)cc1	-2.8% (inactive)	–
COc1cc(OC)c2ccc(=O)oc2c1C(CCN1CCCC1)c1ccc(N(C)C)cc1 (centres undefined)	-1.94% (inactive)	–
Cc1ccc(CN2C(=O)C(CC(C)C)Nc3ncnc(N4CCN(c5ccccc5)CC4)c32)cc1 (centres undefined)	-4.11% (inactive)	–
Cc1ccc(O)c(C(=O)c2cnc3c(c2)CN(CCC(C)C)C(=O)N3)c1	–	inactive
COc1ccc(CCOC(=O)c2ccc(N)c([N+](=O)[O-])c2)cc1	2.25% (inactive)	–
Cc1ccc(O)c(C(=O)c2cnc3c(c2)CN(C)C(=O)N3)c1	0.64% (inactive)	–
O=C(Nc1ccccc1)C1=C[C@@H](c2ccc(Br)cc2)C[C@@H](OCCCCO)O1	-3.79% (inactive)	–
COc1ccc(-c2sc3ccccc3c2-c2ccc(OCCN(C)C)cc2)cc1	215% (inactive)	–
O=C(Nc1ccccc1)C1=C[C@@H](c2ccc(C(F)(F)F)cc2)C[C@@H](OCCCCO)O1	1.11% (inactive)	–
